Experimental data: publication PMC7862700, “An all-to-all approach to the identification of sequence-specific readers for epigenetic DNA modifications on cytosine”

What was measured:
Experiment in all cases: DAPPL (digital affinity profiling via proximity ligation, sequencing); 10 mM Tris-HCl pH 7.5, 50 mM NaCl, 1 mM DTT, 4% glycerol, room temperature, 30 min; GST-TFs on glutathione beads, 16-mer random dsDNA library, 0.1% formaldehyde crosslink after washing; high values mean tight binding
Settings in all cases: protein: recombinant; tags: N-terminal GST; dsDNA, one strand shown
FLI1 = biological target: T1, FLI1 (Homo sapiens, UniProt Q01543 1-452)
T1 sequence: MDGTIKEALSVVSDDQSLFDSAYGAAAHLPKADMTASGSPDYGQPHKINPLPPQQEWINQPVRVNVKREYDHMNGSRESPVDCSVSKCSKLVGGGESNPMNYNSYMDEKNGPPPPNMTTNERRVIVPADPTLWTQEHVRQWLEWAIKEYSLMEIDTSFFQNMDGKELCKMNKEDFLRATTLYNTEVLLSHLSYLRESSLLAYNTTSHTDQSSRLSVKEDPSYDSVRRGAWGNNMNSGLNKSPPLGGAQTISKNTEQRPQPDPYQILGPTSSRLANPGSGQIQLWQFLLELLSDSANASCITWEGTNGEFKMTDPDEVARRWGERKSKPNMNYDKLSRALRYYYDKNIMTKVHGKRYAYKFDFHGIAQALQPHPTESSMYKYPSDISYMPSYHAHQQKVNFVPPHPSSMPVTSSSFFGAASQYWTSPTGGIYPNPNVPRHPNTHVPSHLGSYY
Summary of the method: (§1)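 GST fusions of human transcription factors were expressed in yeast and captured with glutathione beads. Once given DNA barcodes and pooled alongside a tag-only sample, they were incubated for 30 min at room temperature with 200 nmole of a random double-stranded 16-mer DNA library in Tris/NaCl/DTT/glycerol buffer, then washed, crosslinked (0.1% formaldehyde), proximity-ligated, PCR-amplified and sequenced on an Illumina NextSeq500. The binding signal of each hexamer is its read frequency for a factor divided by its frequency for the tag-only sample.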

ELK1 = biological target: T2, ELK1 (Homo sapiens, UniProt P19419 1-428)
T2 sequence: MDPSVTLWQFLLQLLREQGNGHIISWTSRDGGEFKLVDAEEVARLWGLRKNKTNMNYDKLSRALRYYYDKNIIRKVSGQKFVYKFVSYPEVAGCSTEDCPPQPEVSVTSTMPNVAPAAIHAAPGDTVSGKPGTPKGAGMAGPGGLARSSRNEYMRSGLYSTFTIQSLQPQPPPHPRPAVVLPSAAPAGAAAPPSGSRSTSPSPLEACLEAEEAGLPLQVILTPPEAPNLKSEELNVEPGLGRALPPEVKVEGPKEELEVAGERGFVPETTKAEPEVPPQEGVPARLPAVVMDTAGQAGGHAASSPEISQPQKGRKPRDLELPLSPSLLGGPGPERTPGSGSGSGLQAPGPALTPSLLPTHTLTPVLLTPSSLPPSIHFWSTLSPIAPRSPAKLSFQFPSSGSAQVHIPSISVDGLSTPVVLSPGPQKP
Summary of the method: as §1

GABPA = biological target: T3, GABPA (Homo sapiens, UniProt Q06546 1-454)
T3 sequence: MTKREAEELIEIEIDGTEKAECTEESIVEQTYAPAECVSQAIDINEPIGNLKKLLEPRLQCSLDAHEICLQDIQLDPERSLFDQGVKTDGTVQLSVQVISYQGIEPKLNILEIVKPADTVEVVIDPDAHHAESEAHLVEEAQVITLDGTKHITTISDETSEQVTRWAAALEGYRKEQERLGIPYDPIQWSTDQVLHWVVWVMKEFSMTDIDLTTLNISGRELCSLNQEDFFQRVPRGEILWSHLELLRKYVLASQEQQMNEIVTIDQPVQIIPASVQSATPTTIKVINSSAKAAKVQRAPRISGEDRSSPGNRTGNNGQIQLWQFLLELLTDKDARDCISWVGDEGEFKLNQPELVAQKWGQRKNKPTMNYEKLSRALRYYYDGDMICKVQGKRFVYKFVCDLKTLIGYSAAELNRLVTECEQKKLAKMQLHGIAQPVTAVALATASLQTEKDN
Summary of the method: as §1

ERG = biological target: T4, ERG (Homo sapiens, UniProt P11308 1-479)
T4 sequence: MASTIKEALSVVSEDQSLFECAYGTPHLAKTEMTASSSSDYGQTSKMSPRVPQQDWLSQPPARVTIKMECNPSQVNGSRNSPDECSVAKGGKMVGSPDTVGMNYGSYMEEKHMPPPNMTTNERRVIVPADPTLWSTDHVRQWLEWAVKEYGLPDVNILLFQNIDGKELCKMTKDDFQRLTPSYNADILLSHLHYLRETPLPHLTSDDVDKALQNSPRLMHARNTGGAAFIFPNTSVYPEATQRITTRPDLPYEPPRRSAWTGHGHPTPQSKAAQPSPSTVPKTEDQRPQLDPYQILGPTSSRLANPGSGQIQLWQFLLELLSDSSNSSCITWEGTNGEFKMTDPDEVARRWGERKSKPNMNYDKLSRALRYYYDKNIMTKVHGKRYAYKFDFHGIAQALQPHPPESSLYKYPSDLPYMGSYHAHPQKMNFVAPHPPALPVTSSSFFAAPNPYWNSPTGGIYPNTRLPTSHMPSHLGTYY
Summary of the method: as §1

ELF1 = ELF1 (Homo sapiens, UniProt P32519 1-619)
Summary of the method: as §1

EHF = biological target: T5, EHF (Homo sapiens, UniProt Q9NZC4 1-300)
T5 sequence: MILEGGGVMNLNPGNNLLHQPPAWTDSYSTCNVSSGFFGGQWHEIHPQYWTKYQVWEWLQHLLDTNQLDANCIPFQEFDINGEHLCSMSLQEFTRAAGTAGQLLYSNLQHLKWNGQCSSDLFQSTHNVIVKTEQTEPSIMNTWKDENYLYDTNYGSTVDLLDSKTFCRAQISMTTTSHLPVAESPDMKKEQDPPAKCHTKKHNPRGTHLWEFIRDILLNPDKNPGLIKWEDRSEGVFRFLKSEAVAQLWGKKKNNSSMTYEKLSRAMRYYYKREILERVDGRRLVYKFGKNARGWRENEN
Summary of the method: as §1

SPI1 = SPI1 (Homo sapiens, UniProt P17947 1-270)
Summary of the method: as §1

SPIB = SPIB (Homo sapiens, UniProt Q01892 1-262)
Summary of the method: as §1

ELK3 = biological target: T6, ELK3 (Homo sapiens, UniProt P41970 1-407)
T6 sequence: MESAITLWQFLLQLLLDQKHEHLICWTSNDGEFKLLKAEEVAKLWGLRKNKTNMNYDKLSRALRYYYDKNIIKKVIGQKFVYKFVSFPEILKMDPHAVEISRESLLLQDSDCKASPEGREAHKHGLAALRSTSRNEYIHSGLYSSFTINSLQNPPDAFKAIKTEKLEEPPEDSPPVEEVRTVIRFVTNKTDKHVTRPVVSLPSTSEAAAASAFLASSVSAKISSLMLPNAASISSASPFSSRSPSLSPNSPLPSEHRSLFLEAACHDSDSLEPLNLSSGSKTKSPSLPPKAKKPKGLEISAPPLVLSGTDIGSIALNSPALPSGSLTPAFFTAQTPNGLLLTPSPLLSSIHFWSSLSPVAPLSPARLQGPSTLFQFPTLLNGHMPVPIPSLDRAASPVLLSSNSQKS
Summary of the method: as §1

SPIB, sequence (Q01892 whole entry): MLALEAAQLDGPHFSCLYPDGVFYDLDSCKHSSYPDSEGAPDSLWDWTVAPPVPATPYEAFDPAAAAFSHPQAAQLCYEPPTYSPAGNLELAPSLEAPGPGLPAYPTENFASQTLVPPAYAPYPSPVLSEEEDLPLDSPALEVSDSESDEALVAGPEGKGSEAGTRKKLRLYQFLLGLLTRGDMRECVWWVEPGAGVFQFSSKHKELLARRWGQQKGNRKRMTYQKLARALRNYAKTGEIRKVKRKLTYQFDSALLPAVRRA
ELF1, sequence (P32519 whole entry): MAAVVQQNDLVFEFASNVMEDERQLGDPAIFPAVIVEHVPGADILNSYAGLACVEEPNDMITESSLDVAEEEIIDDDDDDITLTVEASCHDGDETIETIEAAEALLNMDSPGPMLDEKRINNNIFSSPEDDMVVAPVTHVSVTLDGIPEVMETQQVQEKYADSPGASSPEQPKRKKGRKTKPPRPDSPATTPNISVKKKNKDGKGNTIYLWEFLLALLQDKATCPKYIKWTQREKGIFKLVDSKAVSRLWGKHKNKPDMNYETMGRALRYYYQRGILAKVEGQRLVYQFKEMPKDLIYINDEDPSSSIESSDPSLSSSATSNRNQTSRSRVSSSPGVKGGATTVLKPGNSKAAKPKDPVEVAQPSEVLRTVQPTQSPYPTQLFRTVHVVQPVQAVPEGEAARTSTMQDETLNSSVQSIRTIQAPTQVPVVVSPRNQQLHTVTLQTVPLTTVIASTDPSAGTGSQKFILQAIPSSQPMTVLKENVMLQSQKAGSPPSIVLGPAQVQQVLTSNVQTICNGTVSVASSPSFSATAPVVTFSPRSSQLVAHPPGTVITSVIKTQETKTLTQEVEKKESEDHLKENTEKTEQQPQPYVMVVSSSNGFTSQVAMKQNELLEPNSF

Sequence | binding signal (FLI1) | binding signal (ELK1) | binding signal (GABPA) | binding signal (ERG) | binding signal (ELF1) | binding signal (EHF) | binding signal (SPI1) | binding signal (SPIB) | binding signal (ELK3)
ATGGTT | 1.41 fold enrichment (6-mer frequency, TF over GST control) | 1.28 fold enrichment (6-mer frequency, TF over GST control) | 1.28 fold enrichment (6-mer frequency, TF over GST control) | 1.35 fold enrichment (6-mer frequency, TF over GST control) | 1.39 fold enrichment (6-mer frequency, TF over GST control) | 1.28 fold enrichment (6-mer frequency, TF over GST control) | 1.3 fold enrichment (6-mer frequency, TF over GST control) | 1.3 fold enrichment (6-mer frequency, TF over GST control) | 1.39 fold enrichment (6-mer frequency, TF over GST control)
CTGCTT | 1.69 fold enrichment (6-mer frequency, TF over GST control) | 1.57 fold enrichment (6-mer frequency, TF over GST control) | 1.59 fold enrichment (6-mer frequency, TF over GST control) | 1.6 fold enrichment (6-mer frequency, TF over GST control) | 1.65 fold enrichment (6-mer frequency, TF over GST control) | 1.88 fold enrichment (6-mer frequency, TF over GST control) | 1.75 fold enrichment (6-mer frequency, TF over GST control) | 1.54 fold enrichment (6-mer frequency, TF over GST control) | 1.58 fold enrichment (6-mer frequency, TF over GST control)
ACTCCG | 1.48 fold enrichment (6-mer frequency, TF over GST control) | 1.5 fold enrichment (6-mer frequency, TF over GST control) | 1.58 fold enrichment (6-mer frequency, TF over GST control) | 1.43 fold enrichment (6-mer frequency, TF over GST control) | 1.48 fold enrichment (6-mer frequency, TF over GST control) | 1.42 fold enrichment (6-mer frequency, TF over GST control) | 1.45 fold enrichment (6-mer frequency, TF over GST control) | 1.44 fold enrichment (6-mer frequency, TF over GST control) | 1.56 fold enrichment (6-mer frequency, TF over GST control)
AATATC | 1.53 fold enrichment (6-mer frequency, TF over GST control) | 1.55 fold enrichment (6-mer frequency, TF over GST control) | 1.66 fold enrichment (6-mer frequency, TF over GST control) | 1.66 fold enrichment (6-mer frequency, TF over GST control) | 1.55 fold enrichment (6-mer frequency, TF over GST control) | 1.44 fold enrichment (6-mer frequency, TF over GST control) | 1.51 fold enrichment (6-mer frequency, TF over GST control) | 1.52 fold enrichment (6-mer frequency, TF over GST control) | 1.49 fold enrichment (6-mer frequency, TF over GST control)
TTGCCT | 1.16 fold enrichment (6-mer frequency, TF over GST control) | 1.18 fold enrichment (6-mer frequency, TF over GST control) | 1.15 fold enrichment (6-mer frequency, TF over GST control) | 1.17 fold enrichment (6-mer frequency, TF over GST control) | 1.21 fold enrichment (6-mer frequency, TF over GST control) | 1.13 fold enrichment (6-mer frequency, TF over GST control) | 1.15 fold enrichment (6-mer frequency, TF over GST control) | 1.25 fold enrichment (6-mer frequency, TF over GST control) | 1.3 fold enrichment (6-mer frequency, TF over GST control)
CCGATT | 1.42 fold enrichment (6-mer frequency, TF over GST control) | 1.35 fold enrichment (6-mer frequency, TF over GST control) | 1.32 fold enrichment (6-mer frequency, TF over GST control) | 1.34 fold enrichment (6-mer frequency, TF over GST control) | 1.36 fold enrichment (6-mer frequency, TF over GST control) | 1.4 fold enrichment (6-mer frequency, TF over GST control) | 1.31 fold enrichment (6-mer frequency, TF over GST control) | 1.4 fold enrichment (6-mer frequency, TF over GST control) | 1.29 fold enrichment (6-mer frequency, TF over GST control)
TAATAA | 1.17 fold enrichment (6-mer frequency, TF over GST control) | 1.19 fold enrichment (6-mer frequency, TF over GST control) | 1.21 fold enrichment (6-mer frequency, TF over GST control) | 1.22 fold enrichment (6-mer frequency, TF over GST control) | 1.16 fold enrichment (6-mer frequency, TF over GST control) | 1.24 fold enrichment (6-mer frequency, TF over GST control) | 1.09 fold enrichment (6-mer frequency, TF over GST control) | 1.27 fold enrichment (6-mer frequency, TF over GST control) | 1.05 fold enrichment (6-mer frequency, TF over GST control)
